The results in this text go back to PubChem BioAssay AID588689 (Southern Research Specialized Biocontainment Screening …, 2011).

For the test, the target named is Genome polyprotein (Dengue virus type 2 (strain 16681-PDK53)) (UniProt P29991). The test is described as follows: Dengue-2 NS5 methyltransferase inhibitors, primary screen, biochemical, confirmation dose response (AID 588689). Particulars: Dengue-2 NS5 methyltransferase capping enzyme assay, at 25 µM, stronger effect = higher value.
[1] abbreviates: measured here: pilot screen replicate inhibition.

Among all 340,000 compounds or so, about 1,000 (0.29%) were called active. No stated cut-off is given here; in the data, inconclusive means inhibition above about 29% without an active follow-up result; inactive means below that. The list is a sample of the results. Measured potencies and affinities stand elsewhere.

Take `CCOC(=O)CN1C(=O)N[C@@H](c2cccs2)C(C(=O)OC)=C1C`: the inhibition (in general, the relative decrease from the control value, in per cent) is -0.8% (inactive).

Regarding `Cn1ccnc1C(=O)c1cc(SCC(=O)NC2CC2)nc2ccccc12`, the inhibition is 0.73% (inactive).

`O=C(NCc1nnnn1-c1ccc(F)cc1)c1cc2ccccc2o1`: the inhibition is 9.89% (inactive).

With `CCCCCCCCN1[C@@H](CC(=O)OCC)c2cc(C(F)(F)F)ccc2S1(=O)=O`, the inhibition is -6.14% (inactive).

On to `CC(C)COc1cccc(C(=O)N(C)CC(=O)Nc2cccc3ccccc23)c1`, for which the inhibition is -6.94% (inactive).

On to `Cc1cccc(CC(=O)Nc2ccon2)c1`, for which the inhibition was -7.18% (inactive). Further, the inhibition under setting [1] was 1.51%.

In the case of `NS(=O)(=O)c1ccc(N/N=C/c2ccc(O)cc2O)c([N+](=O)[O-])c1`, the inhibition is 27.2% (inactive).

As to `NS(=O)(=O)c1ccc(N/N=C/c2ccccc2C(=O)O)c([N+](=O)[O-])c1`, the inhibition is 4.52% (inactive).

For the compound `O=[N+]([O-])c1ccc(N/N=C/c2cccc(O)c2O)c(S(=O)(=O)N2CCOCC2)c1`, the inhibition is 6.18% (inactive).

For `COc1cc(/C=N/Nc2ccc([N+](=O)[O-])cc2S(=O)(=O)N2CCOCC2)cc(OC)c1OC`, the inhibition was -2.58% (inactive).

Consider `Cc1c(OCC(=O)N2CCC(C(N)=O)CC2)ccc2c3c(c(=O)oc12)CCCC3`, for which the inhibition is -4.35% (inactive).

Turning to `CCOCCCNC(=O)CCc1nnc2n(CCC(C)C)c(=O)c3ccccc3n12`, the inhibition was -4.57% (inactive).

As to `CCOc1cc(NC(=S)NCCCN2CCOCC2)c(OCC)cc1NC(=O)C1CCCCC1`, the inhibition is -10.9% (inactive).

With `O=C(O)CCCc1ccc2c(c1)CCc1ccccc1-2`, the inhibition was -0.8% (inactive).

Take `CC(=O)Nc1ccc2c(c1)CCc1ccccc1-2`: the inhibition is -9.7% (inactive).

Take `CCN(CC(=O)NCc1cccs1)S(=O)(=O)c1ccccc1Cl`: the inhibition was 0% (inactive).

Take `O=C(NCc1ccncc1)C(=O)NCC1OCCN1S(=O)(=O)c1ccc(F)cc1` (centres undefined): the inhibition was -3.87% (inactive).

For the compound `CCC(COC(C)=O)Nc1nc2c([nH]1)c(=O)n(C)c(=O)n2C` (centres undefined), the inhibition is 9.2% (inactive).

Regarding `COC(=O)c1cc(OC)nc2ccc(Br)cc12`, the inhibition is 4.64% (inactive).

Consider `COC(=O)C1=C(C(=O)OC)C(c2cc([N+](=O)[O-])ccc2O)c2sc(=O)[nH]c2S1` (centres undefined), for which the inhibition was -1.58% (inactive).

Take `COC(=O)c1sc2ccccc2c1N`: the inhibition was -9.74% (inactive).

Consider `COC(=O)C1=C(C(=O)OC)C(c2ccc(OC)c(OC)c2)c2sc(=O)[nH]c2S1` (centres undefined), for which the inhibition was 18% (inactive).

As for `Cc1ccnc(NC(=O)C2CCCN(c3ncnc4c3nc3n4CCCCC3)C2)c1` (centres undefined), the inhibition is 0.45% (inactive).

Turning to `CCOc1cc(/C=N/N=C2/NC(=O)C(CC(=O)O)S2)ccc1OCc1ccc(Cl)cc1Cl` (centres undefined), the inhibition is 25.1% (inactive).

Take `CCOc1cc(/C=N/NC(=O)CSc2nnc(C)s2)ccc1OCc1ccccc1Cl`: the inhibition is 8.09% (inactive).

`COc1ccc(/C=N/N=C2/NC(=O)C(CC(=O)O)S2)cc1OCc1ccc(Cl)cc1` (centres undefined): the inhibition was 13.3% (inactive).

With `COc1cc(/C=N/NC(=O)CC2(C)OCCCO2)ccc1OCc1ccc(Cl)cc1Cl`, the inhibition is -4.47% (inactive).

Turning to `COc1cc(/C=N/N=C2/NC(=O)C(CC(=O)O)S2)ccc1OCc1ccc(Cl)cc1` (centres undefined), the inhibition was 16.7% (inactive).

As for `COc1ccc(/C=N/N=C2/NC(=O)C(CC(=O)O)S2)cc1OCc1ccccc1Cl` (centres undefined), the inhibition was 17.8% (inactive).

For the compound `O=C1CCc2nc3ccccc3c(=O)n2N1`, the inhibition is -1.38% (inactive).

Turning to `COc1cccc(C(CNc2ccc(S(=O)(=O)N3CCN(C)CC3)cc2[N+](=O)[O-])N(C)C)c1` (centres undefined), the inhibition was 2.89% (inactive).

In the case of `Cc1onc(-c2c(F)cccc2Cl)c1C(=O)NNC(=O)C1CCN(Cc2cccc(F)c2)CC1`, the inhibition is -7.02% (inactive).

For `COc1ccc(S(=O)(=O)NNC(=O)c2cccs2)cc1`, the inhibition is -2.33% (inactive).

As for `O=C(O)c1[nH]c2ccc([N+](=O)[O-])cc2c1-c1ccccc1`, the inhibition is 10.3% (inactive).

Take `COc1cc(C(=O)Nc2c(C(=O)O)[nH]c3ccccc23)cc(OC)c1OC`: the inhibition is -6.62% (inactive).

Regarding `COc1ccc(S(=O)(=O)Nc2c(C(=O)O)[nH]c3ccccc23)cc1OC`, the inhibition was 1.6% (inactive).

Consider `O=c1[nH]c2ccccc2c(O)c1-c1ccccc1[N+](=O)[O-]`, for which the inhibition is -7.29% (inactive).

In the case of `CSc1nsc(SCC(=O)Nc2ccc(NC(C)=O)cc2)n1`, the inhibition was 2.42% (inactive).

Regarding `COc1ccccc1CNS(=O)(=O)c1cccc2nsnc12`, the inhibition is 3.22% (inactive).

On to `Cc1ccc(NC(=O)CSCC(=O)NCc2cccc(C(F)(F)F)c2)cc1`, for which the inhibition was 0.73% (inactive).

Take `O=C(CSc1nc(O)c(C(c2ccccc2)c2ccccc2)c(=O)[nH]1)N1CCOCC1`: the inhibition was -5.31% (inactive).

`Cc1ccccc1-n1cnnc1SCC(=O)Nc1cccnc1Cl`: the inhibition is 2.99% (inactive).

On to `CCCCOC(=O)c1ccc(NC(=O)C(=O)NCc2cccnc2)cc1`, for which the inhibition was -1.56% (inactive).

As for `N=C1C(c2nc3ccccc3s2)=C(O)CN1Cc1ccco1`, the inhibition is -1.36% (inactive).

As to `Nc1nc(CSC(=S)N2CCOCC2)nc(Nc2ccccc2)n1`, the inhibition was 1.28% (inactive).

On to `Cc1ccc(CNC(=O)C2CCC(=O)N2C(C)C)cc1` (centres undefined), for which the inhibition was -1.99% (inactive).

For the compound `COc1cc(/C=C2\SC(=O)N(c3ccccc3Cl)C2=O)cc([N+](=O)[O-])c1O`, the inhibition is -6.99% (inactive).

Consider `O=C(NN1C(=O)/C(=C/c2ccc(O)c([N+](=O)[O-])c2)SC1=S)c1ccccc1Cl`, for which the inhibition is -3.59% (inactive).

In the case of `CCc1cccc(N(C(=O)c2csnn2)C(C(=O)NC(C)(C)C)c2ccccn2)c1` (centres undefined), the inhibition is -5.18% (inactive).

As for `CCC(C)NC(=O)Nc1ccccc1C` (centres undefined), the inhibition is -2.79% (inactive).

On to `CCC(=O)c1ccc(OCC(O)CN2CCN(S(=O)(=O)N3CCCCC3)CC2)cc1` (centres undefined), for which the inhibition is 5.46% (inactive).

With `O=c1oc2ccccc2c2c1C(O)CO2` (centres undefined), the inhibition was -7.16% (inactive).

For the compound `Cc1c(O)c2ccccc2oc1=O`, the inhibition is -7.95% (inactive).

As to `OCC1OC2C(NC(=S)N2c2ccccc2)C(O)C1O` (centres undefined), the inhibition is 0.77% (inactive).

`COc1ccc(C(c2c(C)[nH][nH]c2=O)c2c(C)[nH][nH]c2=O)cc1Br`: the inhibition is -3.47% (inactive).

Take `Oc1ccccc1O`: the inhibition is 0.73% (inactive).

Turning to `Nc1ccccc1O`, the inhibition is -6.55% (inactive).

On to `O=C(Nc1ccc2c(c1)OCO2)N1CCN(Cc2ccco2)CC1`, for which the inhibition is 0% (inactive).

On to `COc1ccc(N2C(=O)/C(=C/c3ccc([N+](=O)[O-])cc3)N=C2C)c(OC)c1`, for which the inhibition is -3.69% (inactive).

Take `COc1ccc(OC)c(N2C(=O)c3cccnc3C2=O)c1`: the inhibition was 0.65% (inactive). The inhibition under setting [1] worked out at 1.22%.

As for `COc1ccc(OC)c(N2C(=O)CCCC2=O)c1`, the inhibition is -1.93% (inactive).

As to `COc1ccc(NCc2ccc([N+](=O)[O-])s2)c(OC)c1`, the inhibition is 7.28% (inactive).

Take `COc1ccc(NC(=S)N2CCC(C(=O)c3ccc(C)cc3)CC2)cc1`: the inhibition is -11.5% (inactive).

Take `Cc1ccc(C2=NNC(C(O)C(O)C(O)CO)S2)cc1` (centres undefined): the inhibition is -8.04% (inactive).

On to `O=C(CCN1C(=O)S/C(=C/c2ccccc2)C1=O)Nc1ccc(C(=O)O)c(O)c1`, for which the inhibition is 25.9% (inactive).

Consider `O=C(CCN1C(=O)/C(=C\C=C\c2ccccc2)SC1=S)Nc1ccc(C(=O)O)cc1`, for which the inhibition is 9.75% (inactive).

For `O=C(CCN1C(=O)/C(=C/c2ccccc2Cl)SC1=S)Nc1ccccn1`, the inhibition was 1.55% (inactive).

For `O=C(CCN1C(=O)S/C(=C/c2ccc(F)cc2)C1=O)Nc1ccc(O)c(C(=O)O)c1`, the inhibition was 19.6% (inactive).

In the case of `O=C(CCN1C(=O)/C(=C/c2cccs2)SC1=S)Nc1ccc(C(=O)O)c(O)c1`, the inhibition is 15% (inactive).

For the compound `O=C(CN1C(=O)S/C(=C\C=C\c2ccccc2)C1=O)Nc1ccccc1C(=O)O`, the inhibition is 24.3% (inactive).

As to `COc1ccccc1/C=C1\SC(=S)N(CCC(=O)Nc2ccc(C(=O)O)c(O)c2)C1=O`, the inhibition was 19.8% (inactive).

For the compound `O=C(CCN1C(=O)/C(=C/c2ccccc2Cl)SC1=S)NNC(=O)c1ccccc1O`, the inhibition is -5.13% (inactive).

Consider `CCN(Cc1nc2cc(Cl)ccc2c(=O)[nH]1)C(=O)c1cccc(NC(=O)c2cccs2)c1`, for which the inhibition is -6.19% (inactive).

Regarding `Cc1ccc(NC(=O)CCC(=O)c2ccccc2)cc1`, the inhibition is -17.5% (inactive).

As for `Cc1ccc(S(=O)(=O)NCCN2CCOCC2)c(C)c1C`, the inhibition is 3.68% (inactive).

As for `O=C(Cc1ccc(Cl)cc1)N1CCC2(CC1)NCCc1[nH]cnc12`, the inhibition was -10.7% (inactive).

As for `Cc1cc(NC(=O)CCC(=O)N(c2ccc(F)cc2)C(C(=O)NC2CCCC2)c2cccnc2)no1` (centres undefined), the inhibition was 6.51% (inactive).

As to `O=C(CCN1C(=O)/C(=C/c2ccc3c(c2)OCO3)SC1=S)Nc1ccccc1`, the inhibition is 2.89% (inactive).

Take `O=C(CCCN1C(=O)/C(=C/c2ccc3c(c2)OCO3)SC1=S)Nc1cccc(C(=O)O)c1`: the inhibition is 0.32% (inactive).

Regarding `CC(C)c1ccc(C2N3CC4([N+](=O)[O-])CN2CC([N+](=O)[O-])(C3)C4(C)C)cc1` (centres undefined), the inhibition is -2.65% (inactive).

Take `COc1ccc(C=O)cc1CN1C(=O)c2ccccc2C1=O`: the inhibition was 5.3% (inactive).

On to `COc1ccccc1N1C(=O)Cc2ccccc2C1=O`, for which the inhibition is 1.63% (inactive).

As to `COc1ccc2c(c1)C(=O)N(c1ccccc1OC)C(=O)C2`, the inhibition was 0.7% (inactive).

Take `COc1ccc(C)cc1CN1C(=O)c2ccccc2C1=O`: the inhibition is -12.4% (inactive).

For the compound `COc1ccc(/C=C2/NC(=O)N(Cc3ccccc3F)C2=O)cc1OC`, the inhibition was 0.77% (inactive).

Consider `COc1ccc(/C=C2\C(=O)NC(=O)c3ccccc32)cc1OC`, for which the inhibition is 25.5% (inactive).

Consider `O=c1cc(Cl)[nH]c(=O)n1Cc1ccc(F)cc1`, for which the inhibition was -9.54% (inactive).

Regarding `Cc1cc(C)cc(NC(=O)c2ccc(NC(=O)c3ccco3)cc2)c1`, the inhibition is -0.32% (inactive).

With `N#CCC(=O)Nc1ccc(C(=O)NNC(=O)CCN2CCN(c3ccccc3)CC2)cc1`, the inhibition is -13.1% (inactive).

Consider `CCC[C@@H](CN1CCC[C@H]1CN1C(N)=NC[C@H]1CC(C)C)N1C[C@@H](Cc2ccccc2)N(CCCC2CCCC2)C1=N`, for which the inhibition was -0.66% (inactive). Further, under setting [1], the inhibition is -1.83%.

Turning to `CC(CN1CCN(Cc2ccccc2)CC1)OC(=O)c1ccco1` (centres undefined), the inhibition is 2.3% (inactive).
